Measurements from PubChem BioAssay AID1565 (Sanford-Burnham Center for Chemical Genomics, 2009).
Out of some 290,000 compounds screened, about 3,200 (1.1%) were called active. Shown is part of a subset that was picked to be rich in actives. Values without a mark were called inactive. No stated cut-off is given here; in the data, active means inhibition above about 60%; inactive means the rest.

Target: Phosphoethanolamine/phosphocholine phosphatase (Homo sapiens) (UniProt Q8TCT1)
Experiment: PubChem AID 1565
Conditions: recombinant PHOSPHO1, absorbance phosphatase assay; at 13.3 µM; active compounds read high

Phosphoethanolamine/phosphocholine phosphatase (Homo sapiens), sequence (Q8TCT1 whole entry, looked up): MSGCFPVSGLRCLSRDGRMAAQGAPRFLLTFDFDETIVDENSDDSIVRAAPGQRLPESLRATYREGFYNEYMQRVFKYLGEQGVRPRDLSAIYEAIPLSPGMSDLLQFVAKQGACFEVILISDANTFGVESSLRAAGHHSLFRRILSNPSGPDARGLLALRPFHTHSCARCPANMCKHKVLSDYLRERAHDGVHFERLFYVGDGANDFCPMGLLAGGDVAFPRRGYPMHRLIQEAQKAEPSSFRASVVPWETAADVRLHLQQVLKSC

Row | SMILES | inhibition
1 | COc1ccc(N2CCN(Cc3nnc(-c4ccccc4)o3)CC2)cc1 | -23.5%
2 | CC1CCCC(NC(=O)CSc2nccn2C)C1C (configuration not stated) | 92.3% (active)
3 | CCCOC1CCCN(Cc2cn(C)nc2-c2ccccc2F)C1 (configuration not stated) | 60.1% (active)
4 | O=C(/C=C/c1cccc(C(F)(F)F)c1)N1CCN(c2ccccn2)CC1 | 23.3%
5 | O=C(O)c1cccc(N2C(=O)Nc3ccccc3N2O)c1 | 8.3%
6 | COc1cc(Cl)c(C)cc1NC(=O)CSc1nnc(-c2cccnc2)n1Cc1ccco1 | 28.9%
7 | CC1Sc2ccc(S(=O)(=O)CCC(=O)NCc3ccccc3Cl)cc2NC1=O (configuration not stated) | -22.3%
8 | COc1ccc2[nH]c(C(=O)N3CCN(C)CC3)c(C)c2c1 | 18.7%
9 | Cc1ccc(C)c(NC(=O)NNC(=O)c2ccc3ccccc3c2O)c1 | 6.1%
10 | CS(=O)(=O)c1ccc(-c2nnn(CC(=O)Nc3ccc4c(c3)OCCO4)n2)cc1 | 11%
11 | C/C(=C\c1ccco1)C1Nc2cccc3cccc(c23)N1 | 94% (active)
12 | COCCCn1c(SCC(=O)Nc2ccccc2)nnc1-c1ccncc1 | -12.8%
13 | CCOc1ccc(OCCSc2nc3ccccc3n2CC(=O)O)cc1 | 13.8%
14 | Cn1c(=O)n(C)c2cc(NS(=O)(=O)c3ccc(F)cc3)ccc21 | 38.9%
15 | COc1cc(C(=O)OC2CCOC2=O)c([N+](=O)[O-])cc1OC (configuration not stated) | 32.3%
16 | O=C(O)CSCC(=O)Nc1ccc(C(F)(F)F)cc1 | 46.4%
17 | Cc1ccc(C2Nc3cccc4cccc(c34)N2)cc1 | 13.8%
18 | CCNC(=O)CCc1nc(-c2ccc(C)cc2)no1 | 12.3%
19 | COCc1ccc(CN2CCC(Oc3ccc(C(=O)NCc4ccccn4)cc3)CC2)o1 | 61% (active)
20 | COc1ccccc1C(=O)OCC(=O)NCCNC(=O)COC(=O)c1ccccc1OC | 70.6% (active)
21 | CCn1cc(CN2CCC(n3nccc3NC(=O)CCCc3ccccc3)CC2)c(C)n1 | 29%

Row | SMILES | inhibition
22 | CCC(C)Sc1nnc(-c2c[nH]c3ccccc23)n1CCOC (configuration not stated) | 61.5% (active)
23 | Nc1ccc(C(=O)Nc2ccccc2N)cc1 | 8.3%
24 | O=C(NCc1cccnc1)C12CC3CC(CC(C3)C1)C2 | 32.6%
25 | CCOc1ccc(/C=C2\SC(=S)N(NC(=O)c3ccncc3)C2=O)cc1OC | 23.7%
26 | Cc1nc(NC(=O)c2ccc3c(c2)OCCO3)ccc1Br | 7.6%
27 | Cc1nc([N+](=O)[O-])nn1C12CC3CC(CC(Br)(C3)C1)C2 | 93% (active)
28 | CCCc1nn2c(=O)cc(CSCC(=O)Nc3cccc(C)c3)nc2s1 | 24%
29 | COCCCC1CCN(C(=O)C2CCC(=O)N(C3CCCCCC3)C2)CC1 (configuration not stated) | 26.5%
30 | O=C(c1ccc(OC2CCN(Cc3ccccn3)CC2)cc1)N1CCCCCC1 | 32.8%
31 | Cc1cccc(N=C2NN=C(c3c[nH]c4ccccc34)CS2)c1 | -2%
32 | O=C(c1cc2ccccc2s1)N1CCN(c2ccccn2)CC1 | 42.8%
33 | COc1ccc(-n2nc(C(=O)NCC(=O)N3CCCCCC3)c3ccccc3c2=O)cc1Cl | 36%
34 | O=c1/c(=C/c2ccc(CNS(=O)(=O)c3ccccc3)o2)sc2n1CCN=2 | 97.8% (active)
35 | COc1cc(C(=S)N2CCOCC2)ccc1O | 3.5%
36 | Cc1ccc(OCc2n[nH]c(=S)n2-c2ccc(C)cc2)cc1 | -0.8%
37 | CCc1cccc(C)c1NS(=O)(=O)c1cc(Br)cnc1N | 35.5%
38 | O=C(CSc1nnc(-c2cnccn2)n1Cc1ccco1)c1ccc(Cl)c(Cl)c1 | 85.4% (active)
39 | Cc1cccc(-n2nc3c(c2NC(=O)c2cc4ccccc4o2)CS(=O)(=O)C3)c1 | 12.5%
40 | Cc1cc(NC(=O)CSc2nnc(Nc3ccccc3F)s2)no1 | -3.4%
41 | O=C(Nc1ccncc1)c1ccc([N+](=O)[O-])cc1Cl | 15.6%
42 | CC1CCCCC1NC(=O)CSc1nnc(N)s1 (configuration not stated) | -3.4%

Row | SMILES | inhibition
43 | S=c1[nH]nc(-c2cccs2)n1/N=C/c1cn(-c2ccccc2)nc1-c1ccc(Cl)cc1 | -132%
44 | Cc1ccc(NC(=O)CSc2sc3c(O)cc(=O)[nH]c3c2C#N)cc1C | 19.4%
45 | CCOc1cc(N2CCOCC2)c(OCC)cc1NC(=O)COc1cccc2cccnc12 | 23.3%
46 | Cc1ccc(-c2cc(N)on2)cc1 | 1.1%
47 | CCOc1ccc(NC(=O)CCCCCN2C(=O)[C@@H]3Cc4ccccc4CN3C2=O)cc1 | 6.8%
48 | S=c1[nH]nc(CSCc2ccc(Cl)cc2Cl)n1-c1ccccc1 | 34.7%
49 | COc1ccc(S(=O)(=O)NCC(=O)NC2CC2)cc1OC | 27.6%
50 | C/C(=N\NC(=O)c1ccc2ccccc2c1)c1cccnc1 | -19.7%
51 | Cc1ccccc1CCNC(=O)C1CCC(=O)N(Cc2ccc(Cl)cc2)C1 (configuration not stated) | 27%
52 | Cc1ccc(OCc2n[nH]c(=S)n2-c2ccccc2)cc1 | 60.9% (active)
53 | Cc1cnc(NC(=O)c2ccc(Cl)nc2)s1 | -16.6%
54 | Cc1ccc(-n2c(N)c(C(=O)N3CCOCC3)sc2=S)c(C)c1 | 87.8% (active)
55 | COc1ccc(OC)c(C(=O)NC(CC(N)=O)c2ccc(N3CCC(N4CCCCC4)CC3)c([N+](=O)[O-])c2)c1 (configuration not stated) | -18.6%
56 | CSCCC(NC(=O)c1cc([N+](=O)[O-])cc([N+](=O)[O-])c1)c1nc2ccccc2[nH]1 (configuration not stated) | -8.6%
57 | Cn1c(=O)oc2cc(S(=O)(=O)NCCC(=O)NCc3ccccc3Cl)ccc21 | 75.4% (active)
58 | Cc1ccc(-n2c(-c3ccc(Cl)cc3)n[nH]c2=S)cc1 | -46.5%
59 | COc1cccc(C(=O)N2CCC(n3nccc3NC(=O)C3CCOC3)CC2)c1 (configuration not stated) | 40.8%
60 | C=CCn1c(CNC(=O)c2ccco2)nnc1SCC(=O)c1ccc(OC)cc1 | 32.2%
61 | CC(=O)c1cccc(NC(=O)CN2C(=O)c3cccnc3Oc3ccc(Cl)cc32)c1 | 18.3%
62 | N=c1c2c3c(sc2ncn1N)CCCC3 | 24.8%
